The source of these data is PubChem BioAssay.

Test [1] relates to PRMT1 (protein arginine N-methyltransferase 1). Briefly: small molecules binding arginine methyltransferase PRMT1 – biochemical, small-molecule microarray, 635 nm fluorescence, primary screen (AID 1088).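 Note: binding of Prmt1 protein to compounds spotted on small-molecule microarray slides.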 The note with it: higher = more signal.
Test [2] is described as follows: growth effects on S. cerevisiae YJM789 – YJM789 clinical isolate, OD600, 24 h, basal, primary screen (AID 1089).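 Note: growth of clinical yeast isolate S. cerevisiae YJM 789 seeded 1000 cells per well; test concentration not given here.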 The following applies: higher = more signal, called active from +8 up or from −8 down.
Test [3] can be described thus: S. pombe growth modifiers, basal conditions – strain 972, OD600, 24 h, no modulator, primary screen (AID 1090).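 Note: basal condition with compound alone and no growth modifier present; test concentration not given here.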 The following applies: S. pombe 972 growth, higher = more signal, called active from +8 up or from −8 down.
Test [4] is described as follows: budding yeast growth modifiers under rapamycin – strain BY4716, OD600, 96 h, primary screen (AID 1091). Note: test concentration not given here. The following applies: S. cerevisiae BY4716 + rapamycin, higher = more signal, called active from +8 up or from −8 down.
Test [5] deals with Torsin-1A-interacting protein 2 (Homo sapiens) (UniProt Q8NFQ8). Briefly: small molecules binding lysate-expressed LULL1 – cell lysate, human LULL1 lysate, 635/667 nm fluorescence, primary screen (AID 1092).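 Note: probe is lysate of COS7 cells overexpressing human LULL1; score merges per-feature 667 nm fluorescence with signal-to-noise.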 The note with it: small-molecule microarray, hLULL1 lysate binding, 635 nm fluorescence; higher = more signal.
Torsin-1A-interacting protein 2 (Homo sapiens), sequence (Q8NFQ8 whole entry, looked up): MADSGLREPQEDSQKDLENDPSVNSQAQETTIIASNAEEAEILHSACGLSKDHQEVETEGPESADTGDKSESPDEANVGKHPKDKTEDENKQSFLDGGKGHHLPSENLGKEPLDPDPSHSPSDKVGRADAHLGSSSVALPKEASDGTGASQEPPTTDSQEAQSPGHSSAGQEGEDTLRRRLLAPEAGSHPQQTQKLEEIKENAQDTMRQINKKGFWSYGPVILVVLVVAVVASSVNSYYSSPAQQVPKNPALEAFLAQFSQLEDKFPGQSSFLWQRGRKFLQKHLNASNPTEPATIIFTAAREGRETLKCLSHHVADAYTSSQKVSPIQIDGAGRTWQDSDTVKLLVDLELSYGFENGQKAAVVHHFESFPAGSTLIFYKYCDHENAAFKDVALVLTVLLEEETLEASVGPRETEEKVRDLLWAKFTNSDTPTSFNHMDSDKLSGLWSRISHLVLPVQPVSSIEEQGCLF
Test [6] can be described thus: optical density change of DRC41 E. coli – strain DRC41, OD650, 24 h, E. coli filamentation project, primary screen (AID 1093).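 Note: MC1000 strain lacking acrAB efflux and sulA so SOS filamentation is blocked; test concentration not given here.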 The following applies: E. coli DRC41 growth, higher = more signal, called active from +8 up or from −8 down.
Test [7] is described as follows: probe aLefty2 binding to arrayed compounds – biochemical, biotinylated probe, 635/667 nm fluorescence, primary screen (AID 1094).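 Note: score merges spot fluorescence near 667 nm with spot signal-to-noise ratio.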 The note with it: small-molecule microarray, higher = more signal.
The test system of test [8] is Noggin (protein binding on small-molecule microarray). Kind of test: small molecules binding Noggin protein – biochemical, 635/667 nm fluorescence, primary screen (AID 1095).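 Note: score merges 667 nm feature fluorescence with signal to noise over triplicate slides.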 The note with it: 635 nm fluorescence, higher = more signal.
Test [9] concerns the target Neurogenic locus notch homolog protein 3 (Homo sapiens) (UniProt Q9UM47). Kind of test: small molecules binding NOTCH3 protein – biochemical, 635/667 nm fluorescence, primary screen (AID 1096). The note with it: small-molecule microarray, 635 nm fluorescence, higher = more signal.
Test [10] can be described thus: probe aEGFR binding to arrayed compounds – biochemical, biotinylated probe, 635/667 nm fluorescence, primary screen (AID 1097).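 Note: probe is a biotinylated anti-EGFR antibody binding compounds printed on slides; score combines fluorescence near 667 nm and signal to noise of each spot.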 The note with it: small-molecule microarray, higher = more signal.

Active and inactive are the calls of the source.

Neurogenic locus notch homolog protein 3 (Homo sapiens), sequence (Q9UM47 whole entry, looked up): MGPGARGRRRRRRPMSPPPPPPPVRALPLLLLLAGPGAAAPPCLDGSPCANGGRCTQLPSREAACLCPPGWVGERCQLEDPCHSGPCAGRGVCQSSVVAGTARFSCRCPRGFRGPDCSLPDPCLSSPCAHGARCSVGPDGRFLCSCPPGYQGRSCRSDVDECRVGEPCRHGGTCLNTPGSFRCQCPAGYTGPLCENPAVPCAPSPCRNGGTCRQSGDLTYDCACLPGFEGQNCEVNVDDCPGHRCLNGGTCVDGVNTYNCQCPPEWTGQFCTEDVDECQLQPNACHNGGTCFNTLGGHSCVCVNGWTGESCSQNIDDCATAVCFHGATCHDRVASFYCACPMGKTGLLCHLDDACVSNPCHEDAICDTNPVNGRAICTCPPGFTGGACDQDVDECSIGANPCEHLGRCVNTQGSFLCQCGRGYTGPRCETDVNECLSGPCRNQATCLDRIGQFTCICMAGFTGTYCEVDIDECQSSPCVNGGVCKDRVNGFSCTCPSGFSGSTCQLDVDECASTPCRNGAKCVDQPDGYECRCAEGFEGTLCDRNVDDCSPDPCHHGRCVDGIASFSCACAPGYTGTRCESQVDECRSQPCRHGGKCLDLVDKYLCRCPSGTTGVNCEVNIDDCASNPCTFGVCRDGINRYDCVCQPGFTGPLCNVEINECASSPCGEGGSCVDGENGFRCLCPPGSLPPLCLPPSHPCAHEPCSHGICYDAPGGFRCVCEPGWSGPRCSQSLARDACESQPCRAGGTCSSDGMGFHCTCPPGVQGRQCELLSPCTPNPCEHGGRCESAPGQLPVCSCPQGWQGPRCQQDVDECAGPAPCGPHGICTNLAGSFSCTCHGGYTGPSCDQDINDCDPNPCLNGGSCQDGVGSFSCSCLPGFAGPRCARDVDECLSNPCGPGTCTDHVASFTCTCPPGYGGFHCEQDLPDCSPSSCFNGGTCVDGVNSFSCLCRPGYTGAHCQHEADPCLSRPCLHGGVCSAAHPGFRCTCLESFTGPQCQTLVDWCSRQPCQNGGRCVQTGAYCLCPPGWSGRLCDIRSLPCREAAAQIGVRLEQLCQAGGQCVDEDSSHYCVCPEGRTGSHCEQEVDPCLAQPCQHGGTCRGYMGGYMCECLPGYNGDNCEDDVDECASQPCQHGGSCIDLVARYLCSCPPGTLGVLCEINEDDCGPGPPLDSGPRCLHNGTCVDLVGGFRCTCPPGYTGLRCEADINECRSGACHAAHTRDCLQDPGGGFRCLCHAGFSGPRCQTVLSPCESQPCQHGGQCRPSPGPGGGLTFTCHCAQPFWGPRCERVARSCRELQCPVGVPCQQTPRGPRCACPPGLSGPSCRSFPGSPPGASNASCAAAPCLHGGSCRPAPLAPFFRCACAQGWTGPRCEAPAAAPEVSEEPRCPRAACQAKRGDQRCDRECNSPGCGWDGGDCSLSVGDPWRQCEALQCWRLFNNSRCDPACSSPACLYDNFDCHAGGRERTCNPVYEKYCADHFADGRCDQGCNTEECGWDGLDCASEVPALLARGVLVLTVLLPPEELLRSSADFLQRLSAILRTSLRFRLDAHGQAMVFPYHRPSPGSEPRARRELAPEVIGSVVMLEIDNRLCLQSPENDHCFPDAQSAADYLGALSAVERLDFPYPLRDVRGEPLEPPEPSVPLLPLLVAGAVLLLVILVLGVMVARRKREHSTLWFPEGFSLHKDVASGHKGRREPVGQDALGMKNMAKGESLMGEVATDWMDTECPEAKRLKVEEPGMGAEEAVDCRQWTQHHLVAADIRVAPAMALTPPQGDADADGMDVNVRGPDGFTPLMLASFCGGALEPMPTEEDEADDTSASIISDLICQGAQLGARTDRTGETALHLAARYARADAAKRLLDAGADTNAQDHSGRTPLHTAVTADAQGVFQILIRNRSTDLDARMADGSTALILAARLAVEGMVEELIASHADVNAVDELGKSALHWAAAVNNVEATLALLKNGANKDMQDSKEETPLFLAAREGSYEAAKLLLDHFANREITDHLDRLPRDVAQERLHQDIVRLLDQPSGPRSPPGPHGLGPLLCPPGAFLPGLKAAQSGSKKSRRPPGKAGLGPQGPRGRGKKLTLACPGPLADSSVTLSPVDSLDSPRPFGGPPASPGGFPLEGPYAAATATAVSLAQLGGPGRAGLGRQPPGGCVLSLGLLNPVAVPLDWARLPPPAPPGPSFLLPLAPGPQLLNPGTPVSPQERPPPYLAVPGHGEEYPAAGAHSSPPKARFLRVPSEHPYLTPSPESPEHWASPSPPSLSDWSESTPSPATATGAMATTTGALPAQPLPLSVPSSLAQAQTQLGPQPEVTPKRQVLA

For the molecule `COC(=O)[C@@H]1CCCN1C(=O)[C@@H](C)CO`, the composite z-score was 0.177 in test [1]; 0.93 in test [5]; -0.152 in test [7]; 0.415 in test [8]; 0.753 in test [9]; 0.0055 in test [10]. Also, the z-score in test [2] was -1.12 (inactive); in [3] it was -0.988 (inactive); in test [4] it was 0.258 (inactive); in test [6], -0.197 (inactive).
Take `CC(=O)OC[C@H]1O[C@H](CCON=C[C@@H](C)[C@H](OCc2ccccc2)C(C)C)C=C[C@@H]1OC(C)=O`: the composite z-score in test [1] is 1.12; in [5], -0.169; in [7] it was -0.138; in [8] it was 0.559; in [9], 0.226; in test [10] it was -0.0093. The z-score in test [2] was -0.283 (inactive); in test [3], -0.205 (inactive); in test [4], -0.3 (inactive); in test [6] it was -0.608 (inactive).
Take `CN1C(=O)C2C=CC(C(O)c3ccc(I)cc3)N(NC(=O)OC(C)(C)C)C2C1=O` (stereo not given): the composite z-score in test [1] was 0.896; in [5] it was 3.21; in test [7] it was 0.0607; in test [8], 0.17; in [9] it was 1.04; in [10], 0.157. Moreover, the z-score is 0.725 (inactive) in test [2], -0.424 (inactive) in test [3], 0.931 (inactive) in [4] and -1.07 (inactive) in [6].
For `CC=CC1=C(CO)[C@H](O)[C@H]2O[C@H]2[C@H]1O`, the composite z-score in [1] was 1.23; in test [5], -0.0789; in test [7], -0.24; in [8] it was 0.834; in [9], 0.67; in [10], -0.0382. Moreover, the z-score in test [2] is 0.505 (inactive); in test [3], 0.317 (inactive); in test [4], 1.12 (inactive); in [6], 0.131 (inactive).
Regarding `CCCNC(=O)OC[C@H]1O[C@H](CCON=CC[C@@H]2C=C[C@H](OC(C)=O)[C@@H](COC(C)=O)O2)C=C[C@@H]1Oc1ccc(OC)cc1`, the composite z-score in [1] was 1.18; in test [5], 0.667; in [7], -0.0159; in test [8], 0.643; in test [9], 0.249; in [10] it was 0.0486. Besides, the z-score is -0.704 (inactive) in test [2], 0.115 (inactive) in test [3], 0.023 (inactive) in test [4] and 0.457 (inactive) in [6].
Turning to `CCOC(=O)[C@H](Cc1ccccc1)NC(=O)CCC1CC(OC(=O)NCCc2ccc(F)cc2)CC2(CCCC(COC(=O)NCC(c3ccccc3)c3ccccc3)O2)O1` (stereo not given in full), the composite z-score in test [1] is 1.57; in test [5], 2.18; in test [7], -0.199; in [8], 0.538; in test [9], 1.14; in [10] it was -0.139. In addition, the z-score is 0.378 (inactive) in test [2], 0.745 (inactive) in test [3], -0.436 (inactive) in test [4] and 0.0565 (inactive) in [6].
For the molecule `CCN1C(=O)[C@H]2[C@H]3[C@H](O)[C@H](O)CC(=NOCc4ccccc4)[C@@H]3CC[C@H]2C1=O`, the composite z-score was 0.54 in test [1]; 0.558 in test [5]; -0.0917 in test [7]; 0.339 in test [8]; 0.761 in test [9]; -0.0568 in test [10]. The z-score in test [2] is -2.27 (inactive); in test [3], -0.784 (inactive); in test [4] it was -0.433 (inactive); in [6] it was -0.558 (inactive).
In the case of `CC(=O)OC[C@H]1O[C@H](C#CCCCc2ccccc2)C=C[C@@H]1OC(C)=O`, the composite z-score in test [1] is 0.351; in test [5] it was 1.01; in [7], -0.239; in test [8], 0.66; in test [9], 0.389; in test [10], -0.0703. Also, the z-score was 0.458 (inactive) in [2], -19.5 (active) in test [3], -0.967 (inactive) in test [4] and 0.0065 (inactive) in [6].
On to `CC(C)(C)N1C(=O)[C@H]2[C@H]3[C@H](O)[C@H](O)CC(=NOCc4ccccc4)[C@@H]3CC[C@H]2C1=O`, for which the composite z-score in [1] is 0.966; in test [5] it was 1.16; in [7], -0.0574; in [8], 0.524; in [9], 0.63; in test [10] it was 0.328. For the same molecule, the z-score is -1.86 (inactive) in test [2], -0.752 (inactive) in test [3], -0.715 (inactive) in test [4] and -0.207 (inactive) in test [6].
In the case of `CC(C)=NOCc1cccc(-c2cc(-c3ccccc3)no2)c1`, the composite z-score was 1.27 in test [1]; 1.18 in test [5]; -0.0375 in test [7]; 0.7 in test [8]; 0.881 in [9]; 0.161 in test [10]. Besides, the z-score in [2] was -0.366 (inactive); in test [3], -21 (active); in test [4] it was -0.442 (inactive); in test [6], 0.533 (inactive).
For the molecule `CCOC(=O)[C@H](CC(C)C)NC(=O)CCC1CC(OC(=O)NCc2cccc3ccccc23)CC2(CCCC(COC(=O)NCCc3ccccc3OC)O2)O1` (stereo not given in full), the composite z-score is 1.28 in test [1]; 2.96 in test [5]; -0.0505 in test [7]; 0.686 in [8]; 0.957 in test [9]; -0.0304 in test [10]. In addition, the z-score in test [2] is -0.133 (inactive); in test [3], -0.0584 (inactive); in [4], 0.407 (inactive); in test [6] it was -0.197 (inactive).
For `C=CC[C@@H]1C=C[C@H](ON=Cc2ccc(C(=O)N3[C@H](c4ccc(C)cc4)[C@@H](C)CC[C@H]3C(=O)OC)cc2)[C@@H](CO)O1`, the composite z-score is 0.537 in test [1]; 0.531 in [5]; -0.0741 in test [7]; 0.709 in test [8]; 0.162 in test [9]; -0.0223 in test [10]. Also, the z-score is -1.33 (inactive) in test [2], -0.119 (inactive) in [3], -0.733 (inactive) in [4] and 1.35 (inactive) in test [6].
In the case of `O=C1C2C=CC(C(O)c3ccc([N+](=O)[O-])cc3)N(Nc3ccc([N+](=O)[O-])cc3)C2C(=O)N1c1ccccc1` (stereo not given), the composite z-score was 1.46 in [1]; 3.28 in [5]; 0.198 in test [7]; -0.238 in [8]; 1.04 in test [9]; 0.387 in [10]. Moreover, the z-score in [2] is 0.664 (inactive); in [3], 1.53 (inactive); in test [4] it was 3.26 (inactive); in test [6], -0.956 (inactive).
With `COC(=O)[C@H](C)NC(=O)CCC1CC(OC(=O)NCCc2ccc(F)cc2)CC2(CCCC(COC(=O)NCC(c3ccccc3)c3ccccc3)O2)O1` (stereo not given in full), the composite z-score was 0.915 in test [1]; 1.88 in test [5]; -0.175 in [7]; 0.409 in test [8]; 0.897 in test [9]; -0.094 in [10]. Also, the z-score in test [2] was 0.304 (inactive); in test [3], 0.917 (inactive); in [4] it was 1.56 (inactive); in [6], 0.115 (inactive).
On to `CCOC(=O)NN=C1C[C@@H](O)[C@@H](O)[C@@H]2[C@@H]3C(=O)N(C[C@@H]4CCCO4)C(=O)[C@@H]3CC[C@@H]12`, for which the composite z-score was 0.0939 in [1]; 0.375 in [5]; -0.0458 in test [7]; 0.642 in test [8]; 0.697 in test [9]; -0.0681 in test [10]. Moreover, the z-score in test [2] was 0.822 (inactive); in test [3], -0.408 (inactive); in test [4], 0.256 (inactive); in test [6] it was 0.757 (inactive).
